Columns and labels:
Experiment in all cases: PBM binding z-score (relative to random genomic background probes); higher = stronger binding; sequences stand for … in GC…GCGATTGACAGCGTAGAATGAAGG
[1] = system: PPARg:RXRa DBDmut IVT, anti-RXR (DBD mutation: RXRa K156A/R161A, NR concentration 270 nM, RXRa partner concentration 90 nM)
Procedure, shortened: (§1)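 Binding buffer was PBS pH 7.4 with 2% milk, 0.02% Triton X-100, 1 mM DTT, 0.2 mg/mL BSA and 0.4 mg/ml salmon testes DNA. In it, ligand-free nuclear receptor dimers were incubated 1 h on custom Agilent 4×180K protein-binding microarrays carrying double-stranded probes. Antibodies against each partner (one per run) detected binding, and z-scores were calculated against random background probes after regression normalization of scanned fluorescence.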

[2] = system: PPARg:RXRa IVT, anti-PPARg (NR concentration 270 nM, RXRa partner concentration 90 nM)
Procedure, shortened: as §1

[3] = system: PPARg DBDmut:RXRa IVT, anti-PPARg (DBD mutation: PPARg1 K132A/R137A, NR concentration 270 nM, RXRa partner concentration 90 nM)
Procedure, shortened: as §1

[4] = system: PPARg DBDmut IVT, anti-PPARg (DBD mutation: PPARg1 K132A/R137A, NR concentration 270 nM)
Procedure, shortened: as §1

[5] = system: PPARg homodimer (NR concentration 180 nM)
Procedure, shortened: as §1

[6] = system: PXR:RXRa (NR concentration 270 nM, RXRa partner concentration 90 nM)
Procedure, shortened: as §1

[7] = system: PXR homodimer (NR concentration 270 nM)
Procedure, shortened: as §1

[8] = system: RARa:RXR (NR concentration 270 nM, RXRa partner concentration 90 nM)
Procedure, shortened: as §1

[9] = system: RARa homodimer (NR concentration 270 nM)
Procedure, shortened: as §1

[10] = system: RARb:RXRa (NR concentration 270 nM, RXRa partner concentration 90 nM)
Procedure, shortened: as §1

| Sequence | PBM binding z-score [1] | PBM binding z-score [2] | PBM binding z-score [3] | PBM binding z-score [4] | PBM binding z-score [5] | PBM binding z-score [6] | PBM binding z-score [7] | PBM binding z-score [8] | PBM binding z-score [9] | PBM binding z-score [10] |
| --- | --- | --- | --- | --- | --- | --- | --- | --- | --- | --- |
| GGAACGAGGGCAATCGAGTTGATAGCATGGCGAT | 3.45 | 2.82 | -0.0288 | -1.1 | -0.25 | 3.29 | 0.305 | 0.677 | -0.463 | 1.6 |
| ATCGAAAAGTCGACGAGGTGAGTATACACCGTTT | -0.448 | 0.432 | 0.0649 | 0.51 | -0.218 | 0.103 | -0.0447 | 0.451 | -0.121 | 0.388 |
| TTCCCAAGGTGAAGGTCGTTGATCCCTCTGTAGA | 0.771 | 2.06 | -0.218 | -0.23 | 1.17 | 1.5 | 0.155 | 1.78 | -0.438 | 2.2 |
| ATATGTAGGTTAAGGGTCAGTCAGGTTGGTTCGC | 7.48 | 7.77 | 4.77 | 2.22 | 3.78 | 4.14 | 2.03 | 4.53 | 2.65 | 3.51 |
| TCTGCTAGGTCAGTTGGTCATCTAACGAGCTGCC | 2.75 | 3.27 | 0.685 | 0.261 | 0.396 | 0.316 | -0.767 | 0.721 | -0.587 | 3.47 |
| TCTATTAGTTGAAGGGCAACCGTCGAGTCCGTTT | 2.35 | 0.992 | 0.699 | 1.21 | 0.883 | 0.735 | 0.911 | 0.24 | 1.09 | 1.63 |
| GGGACGAGGGCAAAGTTGATAGCATCTGTCGACG | 2.42 | 3.76 | 0.246 | 0.748 | 1.07 | 1.44 | 0.491 | 1.48 | 0.362 | 2.46 |
| ACTATTAGTTGACTTAGGGCAACAGATACGACGC | 0.146 | 0.696 | 1.18 | 1.49 | 0.262 | 0.159 | 0.123 | 0.356 | 0.66 | 0.851 |
| ACAGACAGGTGATGAAGGTGACTCAGGCTATCAT | 0.111 | 0.845 | 0.651 | 0.382 | 0.791 | 0.114 | 0.191 | 0.48 | 0.471 | 0.728 |
| CTACCAAGGTGAATAAGGTCGTTGATTACTATTC | 1.82 | 2.39 | 0.0322 | -0.387 | 0.714 | 2.37 | 2.32 | 2.44 | 0.949 | 1.71 |
| CTACCAAGGAGAACAAGGTCGTTGATTACTATTC | 0.168 | 0.269 | -0.0895 | 0.25 | 0.615 | 1.23 | 1.05 | 1.17 | 0.421 | 0.589 |
| CCTGCTAGGTCATGGCCAGCTAATCTACAGTATG | 4.25 | 3.91 | 0.0686 | -0.931 | 0.851 | 1.27 | -0.389 | 2.49 | -0.572 | 3.98 |
| ACTATTAGTTGAGACGAGGGTAACCGATAGGTTG | 0.111 | 0.339 | 0.757 | 0.539 | 0.211 | 0.245 | 0.43 | 0.64 | 0.125 | 0.342 |
| TCATATAGGTAAATGCTAGGTGAACGTCCGATCT | 4.03 | 2.94 | 0.935 | 1.01 | 0.675 | 0.493 | 0.0506 | 0.769 | 0.634 | 0.536 |
| CGAGCTAGGTCATTGACAGGACAGTGAATAGTAA | 3.51 | 2.78 | 0.0808 | -0.146 | 0.918 | 1.54 | 0.31 | 2.18 | -0.128 | 3.66 |
| CCAGACAGGTTAGAAGGTAACTCAGCCTCGATTA | 0.311 | 0.0619 | -0.119 | -0.234 | 1.19 | 0.328 | 0.257 | 0.828 | 0.903 | 0.829 |
| CCTATTAGTTGACCATAAGGGCATCCGAAGCTCG | 0.225 | 0.238 | 0.764 | 0.611 | 0.73 | 0.903 | 1 | 0.903 | 1.97 | 1.37 |
| TCTCGTAGGACACGAAAGGTCAGAGCTCGACATC | 1.81 | 1.71 | -0.191 | 0.17 | 3.44 | 3.94 | 0.393 | 4.37 | 1.1 | 4.02 |
| CGTACAAGGTCAGAGAGGTCAGTGAATGCCGAGT | 3.77 | 4.39 | 1.15 | 1.93 | 3.94 | 6.31 | 12.2 | 5.87 | 1.83 | 5.17 |
| TCATATAGGTAATACAGGTGAAAGTAGGCATCTA | 3.97 | 3.61 | 1.94 | 1.73 | 1.39 | 0.952 | 0.772 | 1.07 | 1.69 | 0.613 |
| CCTCACGGGTCACGAGGTTATAGCACGACGAGCG | 1.87 | 3.65 | 0.599 | -0.0554 | 3.5 | 4.4 | 0.143 | 5.63 | 0.537 | 4.43 |
| ATCGAAAGGTCGACGAGGTGAGGATACACCGTTT | 0.8 | 2.39 | 0.388 | 0.42 | 1.72 | 2.77 | 0.496 | 3.52 | 0.262 | 3.98 |
| AATACAGCGTCATCGTAGGCCAGAGTACGCACAG | -0.562 | 0.0727 | 0.418 | -0.309 | -0.333 | -0.367 | -0.167 | -0.0509 | -0.571 | -0.182 |
| ACTATTAGTTGAGACGATGGCAACCGATAGGTTG | 0.172 | 0.0295 | 0.79 | 1.06 | 0.664 | -0.242 | -0.102 | -0.204 | 0.657 | -0.199 |
